ClpP mod – qHTS Assay for Activators of ClpP; hit rate 1.9% among 340,000; purified B. subtilis ClpP, FRET peptide cleavage, 20 min; Potency, µM (series often up to 57.5 µM), for the others: at the top dose activity change, negative = active; ATP-dependent Clp protease proteolytic subunit (Bacillus subtilis (strain 168)), P80244; active = well fitted falling curve with a large enough effect; inconclusive = small, poorly fitted or top-dose-only effect; inactive = no such curve, though single readings can be large or run the other way; also: potency is read from the fitted curve at half-maximal effect; the source files actives as falling curves though it sought activators and does not explain the sign; nearly all actives have a fitted effect of over 65% in size
Target sequence (P80244 whole entry, looked up): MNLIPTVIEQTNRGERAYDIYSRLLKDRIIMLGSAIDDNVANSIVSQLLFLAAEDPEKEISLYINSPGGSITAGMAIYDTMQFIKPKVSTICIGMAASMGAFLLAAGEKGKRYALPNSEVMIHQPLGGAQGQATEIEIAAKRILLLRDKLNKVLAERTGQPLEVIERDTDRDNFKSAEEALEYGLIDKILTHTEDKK
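ClpP 10 microg/mL final, pH 8 Tris/KCl buffer with BSA, glycerol, Tween-20; compound pinned in; FRET-FV substrate; RT 20 min; Ex320/Em430; ΔFRET vs ADEP 5.8 microM, DMSO, no enzyme.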
uPA generation – blocks generation of uPA at the cell surface. cell surface uPA generation assay, qHTS. Potency, µM (series often up to 38.3 µM), inactives show at the top dose activity change, negative = inhibition, most hits filed as inhibitors. hit rate 0.31% among 330,000. AID 540303; active = well fitted inhibition curve with a large enough effect; inconclusive = small, poorly fitted or top-dose-only effect; inactive = no such curve, though single readings can be large or run the other way; tested in mouse RAW 264.7 cells; also: potency is read from the fitted curve at half-maximal effect; % is scaled to controls: 0 for no effect and ±100 for the full control effect; nearly all actives have a fitted effect of over 55% in size
TCR activator – T cell receptor activation | primary human leukocytes, anti-CD3, IL-2 HTRF, 48 h | Potency, µM (titrated, usually from 9.22 µM), inactives show at the top dose activation of IL-2 secretion, actives largely listed as activators | 330,000 tested, under 10 active; also: % of control where 0% means no effect
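Activity was scored as IL-2 release from primary human leukocytes given only a TCR signal (a-CD3 beads) plus compound for 48 hr. Detection used a two-antibody HTRF format read at 665nm.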
Sfp inh – blocks B. subtilis Sfp PPTase activity; Q9F4F7; hit rate 3.5% among 310,000; Potency, µM, for the others: largest response in the series, negative = inhibition, hits mostly inhibitors; Biochemical Sfp PPTase activity, qHTS;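 also: the enzyme is Sfp with the accession as filed and its product quenches rhodamine fluorescence; potency is read from the fitted curve at half-maximal effect; 0% = enzyme reaction without inhibitor and -100% = no enzyme wells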
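Buffer: 50 mM Hepes-Na pH 7.6, 10 mM MgCl2, 0.01% Nonidet P-40, 0.01% BSA. Enzyme 15 nM, pre-exposed to compound 15 min; substrates then added and fluorescence change tracked over 30 min.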
* = called active by the depositor; ? = inconclusive; . = no result shown; [ ] = remark or other dose. In the library only some 4.2% were active in any assay of this set; here they are far more common. Unless noted, calls follow the shape of the dose curve; as a rule, active = well fitted curve in the direction sought with a large enough effect; inconclusive = small, poorly fitted or top-dose-only effect, or another doubt; inactive = no such curve, though single readings can be large; an effect the other way counts as inactive or inconclusive.

SMILES | ClpP mod | uPA generation | TCR activator | Sfp inh
c1ccc2nc3c(nc2c1)c1ccccc1n3CCN1CCOCC1 | 0% | . | -4% | 2%
CN(c1ccccc1)S(=O)(=O)c1ccc(NC(=O)c2ccc(-c3ccccc3)cc2)cc1 | 25µM* | -9% | . | 18%
CC(=O)c1cccc(-n2c(CCC(=O)O)ccc2-c2cccs2)c1 | -2% | -12% | 5% | 8.9µM*
Oc1ccc2c(c1)oc1cc(O)ccc12 | 32µM* | ? | . | -1%
CSCCOC(=O)C1=C(C)NC(=O)NC1c1ccc2c(c1)OCO2 (centres undefined) | 1% | -8% | 1% | 11%
CCOc1ccc(C(=O)OCc2cc(=O)n3nc(C(C)C)sc3n2)cc1 | 0% | . | . | .
O=C(CN1CCN(c2ncccn2)CC1)N1CCCC1 | . | -5% | 3% | ?
CC(=O)c1ccc(-c2nc3ccccc3n2C)o1 | 20% | 1% | -6% | 40µM*
O=c1nc2n(CCO)c3ccccc3cc-2c(=O)[nH]1 | 32µM* | 6% | 2% | .
CCOc1[nH]n(-c2ccccc2)c(=O)c1C=Nc1ccccc1 | 2% | 6.3µM* | -2% | 15%
COc1ccc(N2CC(NC(=O)C3CC3)CC2=O)cc1OC (centres undefined) | 2% | . | . | .
COC(=O)c1ccc(OC)c(Cn2c(=O)n(-c3cccc(Cl)c3)c(=O)c3c2c2cc(C)ccc2n3C)c1 | 4% | . | . | .
CC(=O)O/N=C(/C)c1ncc(C(F)(F)F)cc1N1CCOCC1 | 14µM* | -5% | -12% | 18%
COc1ccc(-c2cc3ccccc3n2CC(O)CN2CCC(C)CC2)cc1 (centres undefined) | 4% | -15% | -3% | ?
COC(=O)Nc1sc2c(c1C(=O)NC1CC1)CCCCCC2 | -3% | . | 3% | 32µM*
O=C(CN1C(=O)CSc2ccc(S(=O)(=O)N3CCCC3)cc21)NCc1ccc(F)cc1Cl | -1% | . | . | .
COc1ccc(OCC(=O)N2CCCC(Nc3ccc(C)c(C)c3)C2)cc1 (centres undefined) | 1% | . | . | .
Brc1ccc(Cn2c(-c3ccc(Br)o3)nc3ccccc32)o1 | 7% | ? | 0% | ?
COc1cccc(CNc2ccccc2O)c1OCc1ccccc1F | . | -3% | -5% | 50µM*
O=C(NCc1ccc(Cl)cc1)c1ccc(OCC2CCCO2)cc1 (centres undefined) | -1% | 18% | -3%[46.1 µM] | 4%
COc1ccc(C2C=C(c3cccs3)Nc3nc(CCCO)nn32)cc1 (centres undefined) | . | . | . | 16µM*
OC(CNCC(c1ccc(Cl)cc1Cl)c1c[nH]c2ccccc12)c1ccccc1 (centres undefined) | . | 1% | 4% | 50µM*
Cc1cccc(NC(=O)CSc2nncn2C)c1 | 1% | . | . | .
CN(CCO)c1ccc2c(c1)OC[C@@H](Cc1ccccc1)NS2(=O)=O | -1% | . | . | .
CCn1cc(C(=O)NC(=S)Nc2cccc(O)c2)cn1 | 1% | -5% | -4% | 79µM*
SMILES | ClpP mod | uPA generation | TCR activator | Sfp inh
CCOC(=O)C1C(C#N)=C(N)OC(C)=C1c1ccncc1 (centres undefined) | 32µM* | -1% | 3% | 17%
COc1ccc(NC(=S)Nc2ccc(C)c(Cl)c2)cc1OC | 1% | 25% | -3% | -24%
Nc1ccc(S(=O)(=O)Nc2cnc3ccccc3n2)cc1 | 1% | 11% | 8% | 9%
O=C(Nc1nc(-c2ccc3c(c2)OCCO3)cs1)C1CC(=O)N(c2ccc3c(c2)OCCO3)C1 (centres undefined) | -7% | . | . | .
Cc1c(C(=O)OC2CCCC2)[nH]c2c1C(=O)CC(c1ccco1)C2 (centres undefined) | -1% | ? | -2% | -14%
C=CCNC(=O)c1ccc(-c2ccc([N+](=O)[O-])cc2)o1 | 1% | -7% | 6%[46.1 µM] | 25µM*
COC(=O)c1cccc(NC(=O)c2cccnc2C(=O)O)c1C | . | 4% | 0% | 79µM*
CCC(=O)Nc1cccc(C(=O)/C=C/c2cccs2)c1 | -2% | ? | -2% | 1%
COc1ccccc1-c1nnc(-c2ccc(C)cc2)o1 | . | -11% | -5% | .
CCc1ccc(-c2nc3cc(NC(=O)c4ccc(F)cc4)ccc3o2)cc1 | -14% | . | . | .
Cc1ccc(C(=O)OCCN2CCN(c3ncc(C(F)(F)F)cc3Cl)CC2)cc1 | 14µM* | 6% | 1% | 15%
COCCCn1c(Cc2csc(Nc3ccccc3)n2)nnc1SCC(N)=O | 0% | 1% | -1%[46.1 µM] | 32µM*
C[N+](C)(C)CCN(Cc1ccc(Cl)cc1)c1ccccn1 | 25µM* | 1% | 15% | 22%
CN(c1ccc(C(=O)NCCSCc2ccc(Cl)cc2)cc1)S(=O)(=O)c1ccccc1 | 28µM* | -3% | 4%[46.1 µM] | -4%
CC(C)CCNC(=O)Cn1c(-c2cccs2)cc2cc(F)ccc21 | 32µM* | . | . | .
CNc1ccc(/C=C\CCCO)cn1 | 5% | . | . | .
Cc1c(SCCO)c(=O)[nH]c2cc3c(cc12)OCO3 | 25µM* | . | 10% | 12%
CN(Cc1ccc(Cl)cc1)C(=O)CCl | 1% | 7.9µM* | 7% | 9%
Cc1cccc(C(=O)Nc2cccc(OC(=O)c3cccc(C)c3)c2)c1 | -5% | -12% | 1% | 14%
COc1ccccc1N(C)S(=O)(=O)c1ccc(C)c(C(=O)Nc2nccs2)c1 | -1% | 14% | 0% | .
COc1cccc(NC(=O)Cn2c(=O)n(Cc3ccccc3)c(=O)c3c2c2cc(C)ccc2n3C)c1 | 4% | . | . | .
O=C(NCCc1ccc(O)c(O)c1)C1COc2ccccc2O1 (centres undefined) | -1% | -8% | -1% | 50µM*
COc1cc(O)c2c(c1)oc(=O)c1c3cc(O)c(O)cc3oc21 | . | . | . | 10µM*
Cc1ccccc1-c1nc2c3ccccc3nc(=S)n2[nH]1 | -1% | 1% | 1% | -22%
O=C(C[n+]1cccc2cc(Cl)ccc21)c1ccc2ccccc2c1 | -2% | . | . | .
SMILES | ClpP mod | uPA generation | TCR activator | Sfp inh
CN1C=CC=C/C1=C1\SC(=S)N(CC(=O)O)C1=O | . | 3% | . | 45µM*
CCN(CC)CCN(C(=O)c1ccc2c(c1)CCCC2)c1nc2ccc(OC)cc2s1 | -6% | 7% | 3% | 79µM*
COC(=O)C1=CNC=C(C(=O)OC)C1c1ccc(C(=O)OC)cc1 | 28µM* | -2% | -3% | -5%
NS(=O)(=O)c1ccc(NC(=S)NNC(=O)c2ccc(Br)o2)cc1 | 3% | 12% | 3% | 25%
CC1=C(C(=O)OC(C)C)C(c2ccc(N(C)C)cc2)C2=C(CC(C)(C)CC2=O)N1 (centres undefined) | 5% | -6% | -3% | -8%
COc1ccc(NC(=O)CSc2nn3c(=O)c(C)nnc3s2)cc1 | 1% | 1% | -1% | 8%
Cc1ccc(-c2nc3ccccc3c(=O)n2NC(=S)N(C)C)cc1 | ? | -24% | 2%[46.1 µM] | 22µM*
Cc1ccc(C)c(NC(=O)CN2C(=O)c3cccc4cccc2c34)c1 | -2% | . | . | .
CCc1cc(=O)oc2cc3occ(C)c3cc12 | 1% | 3% | 0%[46.1 µM] | -1%
COc1cc2c(NC3CCN(C)CC3)nc(N3CCCN(C)CC3)nc2cc1OCc1ccccc1 | 4% | . | . | .
O=C(CCN1C(=O)S/C(=C\c2ccccc2)C1=O)NC1CCS(=O)(=O)C1 (centres undefined) | 1% | -5% | 4% | 25%
c1coc(-c2nc3ccccn3c2Nc2ccc3c(c2)OCCO3)c1 | 4% | . | . | .
O=C(O)Cc1sc(Nc2ccccc2)nc1-c1ccccc1 | -1% | . | . | .
O=[N+]([O-])c1cc2c(cc1/C=N/n1c(-c3ccccc3)n[nH]c1=S)OCO2 | -1% | 2% | 5% | 40µM*

High-throughput results: PubChem, National Center for Advancing Translational Sciences (NCATS)
